Laboratory results from PubChem BioAssay (EPA / NIEHS).
Calls of active or inactive are those of the source. Rule for the calls: active = hit-call score of the fitted dose curve at least 0.9, where 1 is the maximum; inactive = score below 0.9.

Key:
[1] = molecular target: CCAAT/enhancer-binding protein beta (Homo sapiens) (UniProt P17676); test: ATG_C_EBP_CIS: Attagene CIS-FACTORIAL HepG2 Assay for human CCAAT/Enhancer Binding Protein (C/EBP) beta (AID 2282927); settings: HepG2 Attagene cis-factorial transcription factor reporter; actives raise or lower the signal
Summary of the method: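 Chemical-treated HepG2 cells (24 h) bearing cis-regulated reporter constructs were processed for total RNA, then reverse transcription, PCR amplification, fluorescent primer extension and fragment analysis; gain- and loss-of-signal were fitted against DMSO.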

[2] = ATG_CMV_CIS: Attagene CIS-FACTORIAL HepG2 Assay for human CMV (Internal Marker) (AID 2282928); settings: HepG2 CMV promoter reporter, transcription factor profiling; actives raise or lower the signal;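 note: endpoint acts as a background internal control marker rather than a target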
Summary of the method: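 Fluorescence intensity of RT-PCR-derived reporter fragments, resolved by capillary electrophoresis, gives the signal. HepG2 liver cells bearing transfected cis-element reporters were treated 24 h; activity in either direction was fit relative to DMSO-treated controls.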

[3] = ATG_AP_1_CIS: Attagene CIS-FACTORIAL HepG2 Assay for human Activator Protein 1 (AP-1) (AID 2282931); settings: HepG2 Attagene cis-factorial AP-1 reporter mRNA; actives raise or lower the signal
Summary of the method: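 HepG2 cells transiently transfected with cis-element-driven reporter transcription units, dosed for 24 hours. Reporter mRNA measured by RT-PCR, 6-FAM labelling, HpaI digestion and capillary electrophoresis. Bidirectional fitting against DMSO baseline.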

[4] = ATG_AP_2_CIS: Attagene CIS-FACTORIAL HepG2 Assay for human Activator Protein 2 (AP-2) (AID 2282932); settings: HepG2 AP-2 cis-reporter, Attagene transcription factor profiling; actives raise or lower the signal
Summary of the method: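 Cells (HepG2) transfected with promoter-driven reporter constructs, treated 24 h. Total RNA reverse-transcribed, reporter cDNA PCR-amplified, FAM-labelled by primer extension, digested, resolved by capillary electrophoresis. Activity fitted both directions versus DMSO.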

[5] = ATG_BRE_CIS: Attagene CIS-FACTORIAL HepG2 Assay for human Bone Morphogenetic Protein (BMP) Response Element (BRE) (AID 2282933); settings: HepG2 BMP response element reporter, Attagene transcription factor profiling; actives raise or lower the signal
Summary of the method: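 Endogenous transcription factor activity at a BMP response element was monitored in transfected HepG2 cells 24 h after dosing. Fluorescent RT-PCR products were resolved by capillary electrophoresis, and activity was fitted in both directions versus DMSO.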

[6] = ATG_E_Box_CIS: Attagene CIS-FACTORIAL HepG2 Assay for human Enhancer Box (E-box) (AID 2282936); settings: HepG2 E-box cis-reporter transcription, actives raise or lower the signal
Summary of the method: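 Endogenous transcription factor activity was sensed in human HepG2 liver cells through transfected cis-promoter reporter units. After 24 h of dosing, total RNA was reverse-transcribed and reporter cDNA resolved by capillary electrophoresis.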

[7] = ATG_M_61_CIS: Attagene CIS-FACTORIAL HepG2 Assay for M61 Transcription Factor (Internal Marker) (AID 2282937); settings: HepG2 Attagene CIS-FACTORIAL M61 internal marker reporter; actives raise or lower the signal
Summary of the method: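 HepG2 cells transiently transfected with multiplexed cis-promoter reporter units reporting endogenous transcription factor activity, measured 24 h after dosing. Reporter mRNA quantified by RT-PCR and capillary electrophoresis; bidirectional fit against DMSO baseline.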

[8] = ATG_EGR_CIS: Attagene CIS-FACTORIAL HepG2 Assay for human Early Growth Response 1 (EGR1) (AID 2282938); settings: HepG2 Attagene CIS-FACTORIAL EGR reporter mRNA; actives raise or lower the signal
Summary of the method: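 HepG2 cells transiently transfected with cis-element-driven multiplexed reporter units, dosed for 24 h. EGR1-element reporter mRNA quantified by RT-PCR, 6-FAM labelling, HpaI digestion and capillary electrophoresis; bidirectional fit versus DMSO.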

[9] = ATG_Ets_CIS: Attagene CIS-FACTORIAL HepG2 Assay for human Erythroblast Transformation Specific (ETS) (AID 2282941); settings: HepG2 ETS cis-reporter transcription, actives raise or lower the signal
Summary of the method: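 Multiplexed reporter transcript profiling: HepG2, 24 h treatment, total RNA to cDNA, PCR, 6-FAM labelling, HpaI cut, capillary electrophoresis. Gain- or loss-of-signal fitted against DMSO.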

[10] = ATG_FoxO_CIS: Attagene CIS-FACTORIAL HepG2 Assay for human Forkhead box O (FoxO) (AID 2282943); settings: HepG2 Attagene cis-reporter, FoxO element, mRNA; actives raise or lower the signal
Summary of the method: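 24 h chemical exposure, HepG2 with transient cis-MRTU transfection. RNA extraction, oligo(dT) RT, reporter-specific PCR, primer-extension labelling, HpaI digestion, CE fragment analysis; bidirectional fit, DMSO baseline.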

[11] = ATG_GATA_CIS: Attagene CIS-FACTORIAL HepG2 Assay for human GATA Binding Protein (AID 2282944); settings: HepG2 GATA cis-element reporter, Attagene multiplex mRNA; actives raise or lower the signal
Summary of the method: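 Endogenous transcription factor activity was captured through cis-promoter-driven reporters in transfected HepG2 cells. After 24 h exposure, reporter transcripts were quantified by RT-PCR with fluorescent capillary electrophoresis, and responses fitted both directions against DMSO.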

[12] = ATG_ISRE_CIS: Attagene CIS-FACTORIAL HepG2 Assay for human Interferon Regulatory Factor 1 (IRF1) binding to an Interferon-Stimulated Response Element (ISRE) (AID 2282948); settings: HepG2 ISRE cis-reporter (Attagene), mRNA transcription readout; actives raise or lower the signal
Summary of the method: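 Signal reflects induction or loss of ISRE-linked reporter mRNA in transiently transfected HepG2 cells after a 24 h treatment, detected by fluorescent RT-PCR fragments on capillary electrophoresis and normalised to DMSO.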

[13] = ATG_M_06_CIS: Attagene CIS-FACTORIAL HepG2 Assay for M06 Transcription Factor (Internal Marker) (AID 2282950); settings: HepG2 Attagene CIS-FACTORIAL M06 internal marker reporter; actives raise or lower the signal
Summary of the method: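 Steps: transfect HepG2 with multiplexed cis-element reporter constructs; dose chemical 24 h; extract RNA with DNase treatment; reverse-transcribe, PCR-amplify, 6-FAM label, HpaI digest; separate fragments by capillary electrophoresis. Activity fitted both directions versus DMSO.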

[14] = ATG_MRE_CIS: Attagene CIS-FACTORIAL HepG2 Assay for human Metal Responsive Element (MRE) (AID 2282954); settings: HepG2 MRE cis-reporter transcription, Attagene multiplex; actives raise or lower the signal
Summary of the method: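 Cells were transfected with cis-promoter reporter transcription units, then dosed for 24 h. RNA was reverse-transcribed, amplified, fluorescently labelled and resolved by capillary electrophoresis, and activity was fitted in both directions relative to DMSO.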

[15] = molecular target: Paired box protein Pax-6 (Homo sapiens) (UniProt P26367); test: ATG_Pax6_CIS: Attagene CIS-FACTORIAL HepG2 Assay for human Paired Box 6 (PAX6) (AID 2282956); settings: HepG2 CIS-FACTORIAL PAX6 reporter transcription, RNA readout; actives raise or lower the signal
Summary of the method: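 Values derive from bidirectional curve fitting of reporter mRNA signal relative to DMSO. HepG2 cells bearing transfected cis-regulated MRTUs were exposed for 24 h; transcripts were read by RT-PCR and capillary electrophoresis.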

[16] = molecular target: Transcription factor Sp1 (Homo sapiens) (UniProt P08047); test: ATG_Sp1_CIS: Attagene CIS-FACTORIAL HepG2 Assay for human Specificity Protein 1 (Sp1) (AID 2282961); settings: HepG2 Sp1 cis-reporter transcription, actives raise or lower the signal
Summary of the method: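 HepG2 cells transiently transfected with multiplexed cis-regulated reporter constructs, chemical exposure 24 h. Reporter mRNA quantified by RT-PCR with capillary electrophoresis; bidirectional fit relative to DMSO.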

[17] = ATG_SREBP_CIS: Attagene CIS-FACTORIAL HepG2 Assay for human Sterol Regulatory Element Binding (SREBP) (AID 2282962); settings: HepG2 Attagene cis-factorial SREBP reporter, mRNA; actives raise or lower the signal
Summary of the method: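 Values derive from bidirectional curve fitting with DMSO as baseline. The underlying measurement is reporter mRNA from cis-element-regulated units in transiently transfected HepG2, quantified by RT-PCR and capillary electrophoresis after 24 h exposure.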

[18] = molecular target: Signal transducer and activator of transcription 3 (Homo sapiens) (UniProt P40763); test: ATG_STAT3_CIS: Attagene CIS-FACTORIAL HepG2 Assay for human Signal Transducer and Activator of Transcription 3 (STAT3) (AID 2282963); settings: HepG2, Attagene cis-factorial STAT3 reporter transcription; actives raise or lower the signal
Summary of the method: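 HepG2, MRTU-transfected, 24 h dosing. RNA → RT → PCR → FAM label → HpaI → CE. Bidirectional fit vs DMSO.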

[19] = ATG_TAL_CIS: Attagene CIS-FACTORIAL HepG2 Assay for human TAL Basal Promoter (AID 2282966); settings: HepG2 Attagene cis-factorial TAL promoter reporter; actives raise or lower the signal;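 note: background control endpoint measuring basal TAL promoter reporter mRNA not a specific factor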
Summary of the method: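 Basal-promoter background-control endpoint from a multiplexed HepG2 reporter panel. Cells were exposed 24 h, then reporter mRNA was read by RT-PCR/CE fluorescence and fitted in both directions relative to DMSO.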

[20] = molecular target: X-box-binding protein 1 (Homo sapiens) (UniProt P17861); test: ATG_Xbp1_CIS: Attagene CIS-FACTORIAL HepG2 Assay for human X-box Binding Protein 1 (XBP1) (AID 2282972); settings: HepG2 XBP1 cis-element reporter, Attagene multiplex; actives raise or lower the signal
Summary of the method: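 Human hepatoma HepG2, cis-element reporter system, 24 h treatment; mRNA quantified by RT-PCR/CE fluorescence; fit relative to DMSO.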

Measured: AC50

Chain of CCAAT/enhancer-binding protein beta (Homo sapiens) (P17676 whole entry, looked up, the tested form may be a part): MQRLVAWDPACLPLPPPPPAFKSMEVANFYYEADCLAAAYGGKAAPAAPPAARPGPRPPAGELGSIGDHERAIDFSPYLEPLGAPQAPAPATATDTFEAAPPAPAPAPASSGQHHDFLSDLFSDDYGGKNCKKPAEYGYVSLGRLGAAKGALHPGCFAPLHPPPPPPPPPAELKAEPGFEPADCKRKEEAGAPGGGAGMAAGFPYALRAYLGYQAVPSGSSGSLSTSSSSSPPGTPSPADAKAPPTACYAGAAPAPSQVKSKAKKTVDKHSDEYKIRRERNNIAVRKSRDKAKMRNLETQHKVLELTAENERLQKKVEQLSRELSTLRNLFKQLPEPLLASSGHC
Chain of X-box-binding protein 1 (Homo sapiens) (P17861 whole entry, looked up): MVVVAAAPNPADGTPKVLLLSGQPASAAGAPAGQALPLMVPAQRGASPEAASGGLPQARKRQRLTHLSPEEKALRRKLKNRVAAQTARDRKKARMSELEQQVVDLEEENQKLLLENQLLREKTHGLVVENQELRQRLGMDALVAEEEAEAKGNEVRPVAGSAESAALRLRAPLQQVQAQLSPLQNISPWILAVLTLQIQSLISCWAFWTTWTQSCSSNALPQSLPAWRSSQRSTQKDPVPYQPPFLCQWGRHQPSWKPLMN
Chain of Signal transducer and activator of transcription 3 (Homo sapiens) (P40763 whole entry, looked up): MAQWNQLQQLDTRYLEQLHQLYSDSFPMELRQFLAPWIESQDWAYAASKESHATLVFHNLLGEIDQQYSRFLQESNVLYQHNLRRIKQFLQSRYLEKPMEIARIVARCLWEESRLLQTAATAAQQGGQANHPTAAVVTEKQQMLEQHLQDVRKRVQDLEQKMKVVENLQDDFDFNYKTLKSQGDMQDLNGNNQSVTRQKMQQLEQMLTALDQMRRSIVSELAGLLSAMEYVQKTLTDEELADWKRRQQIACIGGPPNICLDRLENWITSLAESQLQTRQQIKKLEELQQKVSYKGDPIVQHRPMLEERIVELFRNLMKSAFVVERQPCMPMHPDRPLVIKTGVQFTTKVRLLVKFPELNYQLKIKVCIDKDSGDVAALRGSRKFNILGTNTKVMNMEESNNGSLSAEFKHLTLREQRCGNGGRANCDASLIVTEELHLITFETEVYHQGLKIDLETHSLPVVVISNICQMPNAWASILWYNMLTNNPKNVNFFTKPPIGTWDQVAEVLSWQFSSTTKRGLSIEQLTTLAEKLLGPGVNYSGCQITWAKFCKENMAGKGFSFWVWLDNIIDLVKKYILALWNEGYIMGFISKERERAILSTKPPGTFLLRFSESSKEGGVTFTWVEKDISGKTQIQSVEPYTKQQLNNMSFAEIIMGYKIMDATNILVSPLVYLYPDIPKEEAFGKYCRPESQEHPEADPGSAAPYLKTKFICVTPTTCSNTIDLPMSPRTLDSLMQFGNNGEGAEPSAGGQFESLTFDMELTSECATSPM
Chain of Transcription factor Sp1 (Homo sapiens) (P08047 whole entry, looked up): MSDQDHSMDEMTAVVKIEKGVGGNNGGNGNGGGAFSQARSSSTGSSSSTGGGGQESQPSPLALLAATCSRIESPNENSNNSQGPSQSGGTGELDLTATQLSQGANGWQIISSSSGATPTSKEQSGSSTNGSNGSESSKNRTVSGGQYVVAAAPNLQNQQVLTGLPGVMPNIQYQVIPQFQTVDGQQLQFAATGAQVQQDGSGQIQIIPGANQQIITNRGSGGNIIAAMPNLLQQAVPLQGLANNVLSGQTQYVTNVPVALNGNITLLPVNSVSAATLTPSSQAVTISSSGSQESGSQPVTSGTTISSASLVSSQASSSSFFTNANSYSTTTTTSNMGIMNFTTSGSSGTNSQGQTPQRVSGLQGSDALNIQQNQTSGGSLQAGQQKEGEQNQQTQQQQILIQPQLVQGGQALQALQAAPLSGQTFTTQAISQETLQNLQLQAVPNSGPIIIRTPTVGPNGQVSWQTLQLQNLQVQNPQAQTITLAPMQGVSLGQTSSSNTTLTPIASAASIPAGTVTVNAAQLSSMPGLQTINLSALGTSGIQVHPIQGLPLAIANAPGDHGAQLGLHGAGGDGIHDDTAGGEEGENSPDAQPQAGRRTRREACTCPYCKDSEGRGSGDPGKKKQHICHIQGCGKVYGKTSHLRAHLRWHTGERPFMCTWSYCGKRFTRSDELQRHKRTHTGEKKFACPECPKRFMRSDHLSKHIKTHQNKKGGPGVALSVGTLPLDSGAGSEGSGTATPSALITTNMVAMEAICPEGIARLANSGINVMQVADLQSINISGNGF
Chain of Paired box protein Pax-6 (Homo sapiens) (P26367 whole entry, looked up): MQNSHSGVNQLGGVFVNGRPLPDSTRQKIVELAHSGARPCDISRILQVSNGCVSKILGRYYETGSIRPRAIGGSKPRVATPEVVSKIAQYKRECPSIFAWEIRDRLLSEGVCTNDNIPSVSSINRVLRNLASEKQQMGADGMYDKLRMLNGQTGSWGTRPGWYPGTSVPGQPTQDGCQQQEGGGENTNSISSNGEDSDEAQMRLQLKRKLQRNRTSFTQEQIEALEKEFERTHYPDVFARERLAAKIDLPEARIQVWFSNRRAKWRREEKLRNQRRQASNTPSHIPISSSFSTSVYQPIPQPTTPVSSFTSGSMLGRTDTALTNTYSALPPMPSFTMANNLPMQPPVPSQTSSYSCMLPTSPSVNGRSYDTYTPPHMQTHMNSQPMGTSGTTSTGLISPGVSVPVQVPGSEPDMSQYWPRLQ

CN(C)c1ccc(C(c2ccccc2)c2ccc(N(C)C)cc2)cc1
active: [3] 100 µM | [5] 100 µM
inactive: all other assays above

C=CN1CCCCCC1=O
inactive: all assays above

OCCc1ccccn1
inactive: all assays above

CC(C)(Oc1ccc(Cl)cc1)C(=O)O
inactive: all assays above

CC(C)n1c(/C=C/[C@@H](O)C[C@@H](O)CC(=O)O)c(-c2ccc(F)cc2)c2ccccc21
active: [17] 0.284 µM
inactive: all other assays above

C[Si](C)(C)O[Si](C)(C)O[Si](C)(C)C
inactive: all assays above

c1ccc2c(c1)Oc1ccccc1S2
active: [6] 57.3 µM | [16] 155 µM | [17] 146 µM
inactive: all other assays above

O=C(O)c1nc(Cl)c(Cl)c(Cl)c1Cl
inactive: all assays above

CCOC(=O)c1ccccc1
active: [1] 68.7 µM | [9] 180 µM | [12] 167 µM | [16] 28 µM
inactive: all other assays above

CC/C=C/CCO
inactive: all assays above

Nc1ccc(S(=O)(=O)Nc2cnc3ccccc3n2)cc1
inactive: all assays above

CN(C)N=Nc1ccccc1
inactive: all assays above

OCCOCCOCCOCCOCCO
inactive: all assays above

CN(C)CCCN1c2ccccc2CCc2ccc(Cl)cc21
active: [4] 7.1 µM | [15] 11.1 µM | [17] 15.8 µM
inactive: all other assays above
